# High-throughput results from PubChem.
# CYP2C19 activ – cytochrome P450 2C19 (human) activation | P33261 | recombinant CYP2C19, luciferin-H EGE luminescence; hits give high values; 0 = fully inhibited enzyme, 1 = untreated enzyme | activation factor at 5 µM | 96,000 tested, under 10 active;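 active = activation factor of at least 2 at 5 µM in the primary screen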
# CYP2C19 inhib – inhibitors of human CYP2C19; CYP2C19 Supersomes, luciferin-H EGE luminescence, 30 min; inhibition, % at 5 µM; 96,000 compounds, 21% hits;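 active = CYP2C19 inhibition above a set limit at 5 µM in the primary screen, cut at about 50% in these data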
# sEH inh – soluble epoxide hydrolase (human) inhibition | P34913 | recombinant human sEH enzymatic activity assay | inhibition, % at 2 µM | 91,000 compounds, 0.34% hits | AID 707; in the data active = inhibition above about 80%
# CYP2C9 inhib – blocks human cytochrome P450 2C9. CYP2C9 Supersomes, luciferin-H conversion, luminescence. inhibition, % at 5 µM. 96,000 compounds, 20% hits;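 active = blocking of liver enzyme CYP2C9 beyond about 50% at 5 µM, limit read from the data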
# Target sequence (P11712 whole entry, looked up): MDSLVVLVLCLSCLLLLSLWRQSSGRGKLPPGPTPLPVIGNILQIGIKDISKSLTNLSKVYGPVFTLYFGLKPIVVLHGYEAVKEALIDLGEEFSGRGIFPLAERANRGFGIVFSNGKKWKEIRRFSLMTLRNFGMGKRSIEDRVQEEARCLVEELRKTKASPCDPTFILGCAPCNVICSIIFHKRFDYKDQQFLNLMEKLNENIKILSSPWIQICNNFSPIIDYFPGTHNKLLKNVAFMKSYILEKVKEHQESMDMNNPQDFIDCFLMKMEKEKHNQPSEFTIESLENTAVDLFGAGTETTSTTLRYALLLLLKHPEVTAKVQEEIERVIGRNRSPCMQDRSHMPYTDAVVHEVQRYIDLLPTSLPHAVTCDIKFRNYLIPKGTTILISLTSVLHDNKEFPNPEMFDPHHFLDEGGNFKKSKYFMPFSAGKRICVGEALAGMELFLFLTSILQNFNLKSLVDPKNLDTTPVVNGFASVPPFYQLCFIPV
# CYP2C9 act – CYP2C9 (human) activation; recombinant CYP2C9, luciferin-H conversion, luminescence; hits give high values; factor 1 = untreated enzyme, 0 = blocked; activation factor at 5 µM; 96,000 compounds, 1.4% hits; AID 1024;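 active = activation factor of 2 or more for CYP2C9 at a 5 µM dose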
# sEH act – activators of human soluble epoxide hydrolase. AID 717. purified human sEH enzymatic activity, activator screen. P34913. 91,000 compounds, 0.04% hits. activation, % at 2 µM; in the data active = activation above about 37%
# Hits are given with their value; 0 = inactive; - = no result shown. A selection: hits, their analogues and other compounds. The true share with any hit is near 27%.
SMILES,CYP2C19 activ,CYP2C19 inhib,sEH inh,CYP2C9 inhib,CYP2C9 act,sEH act
CCCCOc1ccc(/C(N)=N/O)cc1,0,0,-,0,0,-
O=C(Nc1ccccc1N1CCOCC1)c1ccc2c(c1)C(=O)N(Cc1ccncc1)C2=O,0,79.1,0,83.9,0,0
COc1cccc(C2/C(=C(\O)c3c(C)nc4c(C)cccn34)C(=O)C(=O)N2CCCN(C)C)c1OC (stereo not given),0,0,-,0,0,-
Nc1cc2c(cc1C(=O)c1ccccc1)OCCO2,0,51,0,0,0,0
Cc1cc(C(=O)CSc2nnnn2-c2ccccc2)c(C)n1CC1CCCO1 (stereo not given),0,0,0,0,0,0
CCOC(=O)c1c(-c2ccncc2)csc1N,0,0,0,66,0,0
CC(C)(C)c1ccc(NC(=O)COC(=O)C2=COCCO2)cc1,0,0,0,0,0,0
C=CCN=C1SCC(=O)N1S(=O)(=O)c1ccc(C)cc1,0,0,0,0,0,0
CC(C)(C)c1ccc(S(=O)(=O)N2CCCCC2C(=O)NCc2ccccn2)cc1 (stereo not given),0,63,-,0,0,-
Cc1cc(NC(=O)CCC(=O)N(c2ccccc2)C(C(=O)NCC2CCCO2)c2cccnc2)no1 (stereo not given),0,0,0,0,0,0
COc1ccc(NS(=O)(=O)c2cc(C)ccc2OC)cc1OC,0,82,0,0,0,0
CC1CCCC/C1=N\NS(=O)(=O)c1ccc(Br)cc1 (stereo not given),0,0,0,50.8,0,0
O=C(COC(=O)c1ccc(S(=O)(=O)N2CCCC2)cc1)NCc1ccccc1,0,0,0,56,0,0
CCOc1ccc(NC(=O)CN(c2cccc(C(F)(F)F)c2)S(C)(=O)=O)cc1,0,85,0,72,0,0
O=C(NCc1ccco1)Nc1ccc2snnc2c1,0,83.2,0,85.9,0,0
CCn1cc(C(=O)NCc2ccc(Cl)cc2)c(=O)c2cc(S(=O)(=O)N3CCOCC3)ccc21,0,0,-,0,0,-
Cc1noc(C)c1CSc1nnc(-c2c[nH]c3ccccc23)n1-c1ccc(Cl)cc1,0,0,0,0,0,0
O=S(=O)(NCc1ccc(Cl)cc1)c1cnc[nH]1,0,78,0,95,0,0
OC(COCc1ccccc1)CN1CCN(c2ccccc2)CC1 (stereo not given),0,0,0,0,0,0
COc1ccccc1NC(=O)CSC(N)=O,0,0,0,0,0,0
Cc1ccc(Cl)cc1Nc1nc(-c2sc(NC(=O)C(C)(C)C)nc2C)cs1,0,0,0,0,0,0
O=c1[nH]c(SCc2nc3c(cnn3-c3ccccc3)c(=O)[nH]2)nc2ccccc12,0,0,0,0,0,0
CCc1ccccc1N(C)C(=O)CCc1nc(-c2ccc(C)cc2)no1,0,0,0,63,0,0
O=C(CSc1nnc(-c2ccc(Cl)cc2Cl)n1C1CCCCC1)N1CCCC1,0,0,0,0,0,0
Cc1noc(C)c1S(=O)(=O)N(CC(=O)N1CCn2c1nc1ccccc12)c1ccc(C(C)C)cc1,0,58,0,87,0,0
SMILES,CYP2C19 activ,CYP2C19 inhib,sEH inh,CYP2C9 inhib,CYP2C9 act,sEH act
CC1CCCCC1NS(=O)(=O)c1ccc(S(=O)(=O)NCc2ccncc2)cc1 (stereo not given),0,98,0,100,0,0
Cc1cc2ccccc2n2c(SCC(=O)NCc3cccs3)nnc12,0,64,0,0,0,0
CCc1ccc(N2CC(C(=O)Nc3nccs3)CC2=O)cc1 (stereo not given),0,0,0,0,0,0
CN(C)c1nc(OCC(=O)NC(C)(C)C)nc(N(C)C)n1,0,0,0,0,0,0
O=C1NC2(CCCC2)N=C1c1ccc(Cl)cc1,0,84,0,0,0,0
COC(=O)C(O)(CC(=O)Nc1cc(Cl)ccc1Cl)C(F)(F)F (stereo not given),-,-,0,-,-,0
Cc1cccc(NC(=O)N2CCCC2C(=O)NCc2cccs2)c1 (stereo not given),0,0,0,0,0,0
COCCCNC(=S)NC1CC2CCCC(C1)N2Cc1cccs1 (stereo not given),0,0,0,0,0,0
CC1CCN(C(=O)CSc2nc(N)cc(N)n2)CC1,0,0,0,0,0,0
COC(=O)CCCNS(=O)(=O)c1ccc2ccccc2c1,-,-,0,-,-,0
CC(C)NS(=O)(=O)c1ccc(OCC(=O)N(C)Cc2ccccc2)cc1,0,51,0,0,0,0
Cc1noc(C)c1CSc1nc2sc3c(c2c(=O)n1C)CCCC3,0,0,0,0,0,0
O=C(Nc1ccc(S(=O)(=O)NCCc2ccccc2)cc1)c1ccc(Br)o1,0,0,0,0,0,0
Cn1nc(-c2ccccc2)c(CSc2ccccc2Cl)c1Cl,0,0,0,0,0,0
O=C(CSc1nnc2ccccn12)c1ccc(OC(F)F)cc1OC(F)F,0,76,-,0,0,-
COc1cc(C(O)P(=O)(OC2CCCCC2)c2ccc(N(C)C)cc2)cc(OC)c1OC (stereo not given),0,84,0,0,0,0
CCOC(=O)C1CCCN(c2nc3ccccc3nc2C(C#N)C(=O)OCCOC)C1 (stereo not given),0,0,-,0,0,-
CC(=O)Nc1ccc(S(=O)(=O)N2CCN(CC(=O)NC3CCCC3)CC2)cc1,0,0,0,0,0,0
COc1cc(/C=C2/C(=N)N3C=CSC3=NC2=O)ccc1OCCCOc1cc(C)ccc1C,0,0,0,0,0,0
COc1ccc(C(c2nnnn2C2CCCC2)N2CCC(C)CC2)cc1 (stereo not given),0,82,0,69,0,0
COc1cccc(OC)c1C(=O)Nc1cc(C)on1,0,0,0,0,0,0
Cc1cccn2c(=O)c3cc(C(N)=S)c(=N)n(CCCOC(C)C)c3nc12,0,86,0,0,0,0
O=C(CN1CCN(S(=O)(=O)c2ccc(Br)cc2)CC1)Nc1ccccc1F,0,84,-,0,0,-
COCCn1c(C)cc(C(=O)CSc2nc3ccccc3o2)c1C,0,0,0,0,0,0
